Sampled rows, rich in hits. Any-hit rate of the full collection: about 19%.
TDP1 inh: inhibitors of human tyrosyl-DNA phosphodiesterase TDP1; Q9NUW8; recombinant TDP1, AlphaScreen DNA substrate cleavage; Potency, µM (titrated, usually from 130 µM), for the others: at the highest dose activity change, negative = inhibition, most hits filed as inhibitors; 350,000 compounds, 0.28% hits; AID 485290; further: nearly all actives have a fitted effect of over 40% in size
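AlphaScreen read-out: signal falls as enzyme removes the 3' tyrosine-FITC from a 5'-biotinylated DNA oligo (15 nM, 5 min, RT). Enzyme was E. coli-made recombinant Tdp1 at 1 nM, exposed to compound for 15 min beforehand; beads 10 ug/ml, 10 min.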
RORgamma inh: inhibitors of mouse ROR gamma transcriptional activity; P51450; Drosophila S2 Gal4-RORgamma UAS-luciferase reporter, 20 h; Potency, µM (top dose mostly 53.6 µM), without a hit: at the top dose activity change, negative = inhibition, actives largely listed as inhibitors; 310,000 compounds, 5.4% hits; AID 2551; further: nearly all actives have a fitted effect of over 60% in size
Target sequence (P51450 whole entry, looked up, the tested form may be a part): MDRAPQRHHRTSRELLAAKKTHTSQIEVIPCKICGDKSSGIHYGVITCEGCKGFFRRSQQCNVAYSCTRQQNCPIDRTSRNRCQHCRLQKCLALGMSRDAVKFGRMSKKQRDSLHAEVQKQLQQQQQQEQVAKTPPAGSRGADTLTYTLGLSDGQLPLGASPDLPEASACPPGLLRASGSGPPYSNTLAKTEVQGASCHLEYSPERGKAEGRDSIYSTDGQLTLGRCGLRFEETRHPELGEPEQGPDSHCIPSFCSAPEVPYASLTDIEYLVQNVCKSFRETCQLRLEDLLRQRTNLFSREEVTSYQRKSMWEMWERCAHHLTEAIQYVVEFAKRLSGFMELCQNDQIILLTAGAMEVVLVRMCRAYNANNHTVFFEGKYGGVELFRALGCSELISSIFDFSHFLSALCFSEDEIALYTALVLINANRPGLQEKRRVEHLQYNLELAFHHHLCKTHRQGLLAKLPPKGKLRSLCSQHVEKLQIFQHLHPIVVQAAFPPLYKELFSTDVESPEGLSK
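Drosophila Schneider cells stably carrying a metallothionein-driven Gal4 DBD–ROR gamma fusion and a UAS-Photinus luciferase reporter were exposed to compound for 1 hr, then induced with copper sulfate (700 uM final) for 20 hr at ambient temperature before luminescence reading.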
TDP1 cell noCPT: qHTS for Inhibitors of human tyrosyl-DNA phosphodiesterase 1 (TDP1): qHTS in cells in absence of CPT | AID 686978, 2013 | Potency, µM (titrated, usually from 46.2 µM), for inactives: top-dose activity change, negative = growth inhibition, actives largely listed as inhibitors | 420,000 compounds, 15% hits | DT40 Tdp1-/- hTDP1 cells, no CPT, ATP luminescence, 48 h; further: nearly all actives have a fitted effect of over 55% in size
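No-CPT arm: Tdp1-/-;hTDP1 DT40 cells (400/well) plus compounds, incubated ≥48 hr at 37 °C. Readout CellTiter-Glo luminescence.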
VP16 counter: counter-screen for ROR gamma inhibitors: Gal4-VP16 reporter | Drosophila S2 Gal4-VP16 UAS-luciferase, luminescence, 20 h | Potency, µM (highest dose often 53.6 µM), for the others: top-dose activity, negative = inhibition, actives largely listed as inhibitors | 310,000 compounds, 3.5% hits | AID 2546;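 further: Gal4-VP16 expression switched on by copper sulfate through the metallothionein promoter; nearly all actives have a fitted effect of over 50% in size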
DT40 TDP1 CPT: DT40-hTDP1 cell growth loss with CPT. Potency, µM (highest dose often 46.2 µM), for the others: at the highest dose activity change, negative = growth inhibition, hits mostly inhibitors. 420,000 compounds, 12% hits. AID 686979. chicken DT40 Tdp1-/-;hTDP1 cells + 20 nM CPT, ATP luminescence, 48 h; further: nearly all actives have a fitted effect of over 55% in size
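Chicken DT40 Tdp1-/- cells complemented with human TDP1, 400 cells/well, exposed to compounds plus 20 nM camptothecin for at least 48 h at 37 C; viability read as ATP content by CellTiter-Glo luminescence.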
* marks the source's active call; other numbers are inactive results; ? = inconclusive; · = not tested or not shown; ! = repeats disagree; [ ] = dose if it differs, or a comment. The call rests on the fitted dose curve; in most records, active means well fitted curve in the direction sought with a large enough effect; inconclusive means small, poorly fitted or top-dose-only effect, or another doubt; inactive means no such curve, though single readings can be large; an effect the other way counts as inactive or inconclusive. On the % scale 0 is the no-effect control and ±100 the full control effect; potency means the concentration at half of the fitted maximal effect.

SMILES | TDP1 inh | RORgamma inh | TDP1 cell noCPT | VP16 counter | DT40 TDP1 CPT
O=C(CN1C2CCCC1CC(NC(=O)c1ccccc1)C2)Nc1ccccc1C(F)(F)F (stereo not given) | · | ? | 16µM* | 2% | ?
CC[C@H](C)[C@H](NC(=O)OCc1ccccc1)C(=O)Nc1ccc(NC(C)=O)cc1 | -3% | 2% | -7% | -12% | -19%
CC(c1ccccc1F)n1cc(C(=O)NCc2ccncc2)nn1 (stereo not given) | 3% | 2.8µM* | -11% | 5% | -2%
CC(=O)c1cn(CCOc2ccc(F)cc2)c2ccccc12 | · | ? | ? | ? | 15µM*
COc1ccc(-c2nc3ccccn3c2NC2CCCCC2)cc1SC1CCCCC1 | 1% | · | 16µM* | · | ?
O=c1cc(O)n(-c2ccccc2)c(=S)[nH]1 | -7% | -19% | ? | -2% | 21µM*
Cc1cccnc1NC(=S)NC(=O)c1oc2ccccc2c1C | -3% | 2µM* | -22% | 6.3µM* | -3%
Cc1ccsc1-c1cc2nc(NCCCN(C)C)n(C)c(=O)c2s1 | · | · | 23µM* | · | 23µM*
CCOC(=O)c1cc(-c2ccc(/C=N\n3cnnc3)o2)ccc1Cl | 1% | 3%[0.365 µM] | ? | · | -16%
COc1ccc(C(=O)Sc2nncc3ccccc23)cc1 | 6% | 11µM* | 1% | ? | 7%
CC1=NN(C(=O)CSCc2ccccc2)C(O)(c2ccccc2)C1 (stereo not given) | 8% | ? | -1% | 13µM* | -25%
CCc1nc(N2CCCCC2)c2oc3ccccc3c2n1 | -1% | 16µM* | ? | -23% | ?
CC1CCN(S(=O)(=O)c2ccc3c(c2)N(CC(=O)NCCCOC(C)C)C(=O)CS3)CC1 | 3% | -14% | 21% | 4% | -17%
C/C=C/c1ccc(OCCCN2C(=O)NC(C)(C)C2=O)c(OC)c1 | 1% | 40% | -25% | 5% | -24%
O=C1NC(Cc2ccc(O)cc2)c2nc3cc(F)ccc3c(=O)n2-c2cc(Cl)ccc21 (stereo not given) | 1% | · | · | · | ·
CC1(Cc2ccc3c(c2)OCO3)C(=O)Nc2ccc(-c3cccc(C(F)(F)F)c3)cc21 (stereo not given) | · | · | 21µM* | · | 23µM*
Cc1c(C(=O)NCCCN2CCCCC2)oc2ccc3c(c12)C(O)CC1(CCCCC1)O3 (stereo not given) | 5% | 20% | 16µM* | 3% | ?
O=C(CCc1nnc(CCCCc2ccccc2)o1)NC1CCCC1 | 9% | -2% | -6% | -8% | 3%
O=c1onc(-c2ccc(Cl)cc2)n1Cc1ccc(F)cc1 | 3% | -17% | -5% | -3% | -1%
COc1ccc(CNC(=O)CCNC(=O)N2CC(=O)Nc3ccccc32)cc1 | · | · | -18% | · | -3%
COc1ccc(CCNC(=O)C(=O)NCc2ccccc2)cc1OC | -3% | 0% | 5.2µM* | -9% | 5.2µM*
CCOC(=O)N1CCN(c2ccc(S(=O)(=O)N(Cc3ccccc3)Cc3ccccc3)cn2)CC1 | 6% | 41% | 13µM* | ? | 13µM*
Cc1cccc(NNC(=S)Nc2ccccc2)c1 | · | · | 2.6µM* | · | 4.1µM*
COc1ccccc1CNC(=O)c1ccc(NS(=O)(=O)c2c(C)noc2C)cc1 | 6% | 5% | -15% | 0% | -12%
COc1ccc2c(c1)c(=O)oc1cc(OCC(=O)N3CCCC(C)C3)ccc12 (stereo not given) | · | -29% | 13µM* | 10µM* | ?
SMILES | TDP1 inh | RORgamma inh | TDP1 cell noCPT | VP16 counter | DT40 TDP1 CPT
COc1cccc(CN2C(=O)c3ccccc3S2(=O)=O)c1 | 11% | 0% | -17% | -7% | 14%
CC(C)CCC(CCNCc1ccccn1)c1ccc2c(c1)OCO2 (stereo not given) | · | -40% | ? | -11% | ?
COc1cc([N+](=O)[O-])cc(/C=N/NC(=O)c2cccnc2)c1O | -3% | -21% | ? | -16% | ?
CCOC(=O)C1=C(C)NC(C)=C(C(=O)OCC)C1c1cccc([N+](=O)[O-])c1 | · | · | 23µM* | · | ?
c1csc(C2=Nn3c(nnc3-c3ccncc3)SC2)c1 | 4% | 10% | 15µM* | ? | 15µM*
CC1OC(OCC2OC(Oc3c(-c4ccc(OCCO)c(OCCO)c4)oc4cc(OCCO)cc(O)c4c3=O)C(O)C(O)C2O)[C@@H](O)C(O)C1O (stereo not given in full) | 6% | -17% | · | -7% | ·
Cc1ccc(C(c2ccccc2)c2c(C)[nH]c3ccccc23)s1 (stereo not given) | 1% | · | · | · | ·
COc1cccc2c1nc(C)c1cc(C)oc12 | 7% | -77% | ? | -16% | -24%
COc1cc(CN(C(=O)COc2ccc(C)c(C)c2)c2ccccn2)cc(OC)c1OC | 7% | · | 8.2µM* | · | 7.3µM*
CN(C)S(=O)(=O)c1cccc(C(=O)Nc2ccc(N3CCOCC3)cc2)c1 | · | 7% | -16% | -5% | -25%
Cc1ccc(-c2cccc(C(=O)NCc3ccccc3)n2)c2ccccc12 | 0% | -14% | ? | -4% | ?
CCCOc1cccc(NC(=O)c2c(-c3ccccc3Cl)noc2C)c1 | -8% | · | 8.2µM* | · | 9.2µM*
COc1ccc(C(CNC(=O)c2ccc(C)cc2)N2CCOCC2)cc1 (stereo not given) | 4% | · | ? | · | ?
COc1cccc(-c2cc(C(=O)Nc3ccc(N(C)C(C)=O)cc3)c3cc(Br)ccc3n2)c1 | · | · | 1.8µM* | · | 1.8µM*
O=C(CCSc1ccc(Cl)cc1)NC1CCCCC1 | -4% | -4% | ? | -16% | -22%
Cc1cc(S(=O)(=O)N2CCOCC2)ccc1OCC(=O)Nc1cccc(F)c1 | 0% | 12% | -26% | -3% | 8%
COc1cccc(NC(=S)NCc2ccc(F)cc2)c1 | · | ? | 1% | 7.1µM* | 7%
Cc1noc(C)c1S(=O)(=O)N1CCC(C(=O)N2CCN(c3ccccc3Cl)CC2)CC1 | -2% | 1% | 21µM* | -8% | ?
CCC(C)(C)NC(=O)C(c1ccccc1Cl)N(C(=O)CCC(=O)Nc1cc(C)on1)C1CC1 (stereo not given) | 3% | 21% | -27% | -13% | 7%
CCOC(=O)N1CCC(NC(=O)c2cnn3cccnc23)CC1 | 4% | -3% | ? | 3% | -9%
Cc1ccc(CCNC(=O)C2=CCN(S(=O)(=O)c3ccccc3)CC2)cc1 | 4% | 3% | 0% | -7% | -20%
Cc1csc(NC(=O)c2cc3c(s2)CCCC3)n1 | -1% | 10% | 12µM* | ? | ?
O=S(=O)(c1ccc(OC(F)(F)F)cc1)N1CCC(O)(c2cccc(C(F)(F)F)c2)CC1 | · | ? | ? | -15% | ?

High-throughput results deposited in PubChem BioAssay by National Center for Advancing Translational Sciences (NCATS).
